The record followed here is PubChem BioAssay (NCI).

About 83,000 compounds went through this panel and 20% of them were active in at least one assay; those are over-represented in the sample as a whole.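 In brief: 96-well plates, 48 h treatment, single concentration, percent growth endpoint.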 Values without a mark were called inactive. Active and inactive are the calls of the source. Rule for the calls: active = growth percent below 10; inactive = the rest.

The test system of the first assay is ACHN renal. Put plainly: NCI-60 one-dose screen, 48 h (100 = growth as untreated, 0 = no growth, -100 = all killed). As to conditions: 10 µM unless noted.
Turning to `COc1ccccc1-n1c(SCc2cc(OC)c(OC)c(OC)c2)nc2ccc(Cl)cc2c1=O`, the growth was 44.2%.

With `C[C@@H](Oc1cc(-c2cnn(C3CC4(CCCNC4)C3)c2)cnc1N)c1c(Cl)ccc(F)c1Cl` (some centres undefined), the growth was 29.5%.

`Cn1c2ccc(Cl)cc2c2nn(C(=O)c3ccccc3)c(=O)nc21`: the growth was 95.2%.

For `CC1=CN2C(=NC3=C(CCCC/C3=C\c3ccccc3)C2c2ccccc2)S1` (centres undefined), the growth is 99.5%.

For the compound `Nc1c(Br)cc(Br)cc1-c1n[nH]c(=O)[nH]c1=O`, the growth was 91.9%.

The next assay deals with CAKI-1 renal. Described as above. As to conditions: 10 µM unless noted.
Turning to `COc1ccccc1-n1c(SCc2cc(OC)c(OC)c(OC)c2)nc2ccc(Cl)cc2c1=O`, the growth was 42.6%.

With `C[C@@H](Oc1cc(-c2cnn(C3CC4(CCCNC4)C3)c2)cnc1N)c1c(Cl)ccc(F)c1Cl` (some centres undefined), the growth is 56.6%.

For `CC(C)(C)[Si](C)(C)OC1[C@@H](COC(=O)NC(=O)CCl)O[C@@H](n2cnc3c(N)ncnc32)[C@H]1O[Si](C)(C)C(C)(C)C` (some centres undefined), the growth is 19.3%.

As for `CC1=CN2C(=NC3=C(CCCC/C3=C\c3ccccc3)C2c2ccccc2)S1` (centres undefined), the growth is 96.3%.

`Nc1c(Br)cc(Br)cc1-c1n[nH]c(=O)[nH]c1=O`: the growth is 86.4%.

As for `c1ccc(-c2nc(N3CCOCC3)c3c4c(sc3n2)CCCCCC4)nc1`, the growth was 35.3%.

The next assay concerns A498 renal. Described as above. The conditions noted are these: 10 µM unless noted.
Regarding `CC(C)(C)[Si](C)(C)OC1[C@@H](COC(=O)NC(=O)CCl)O[C@@H](n2cnc3c(N)ncnc32)[C@H]1O[Si](C)(C)C(C)(C)C` (some centres undefined), the growth is 105%.

For the compound `CC1=CN2C(=NC3=C(CCCC/C3=C\c3ccccc3)C2c2ccccc2)S1` (centres undefined), the growth is 117%.

As for `Nc1c(Br)cc(Br)cc1-c1n[nH]c(=O)[nH]c1=O`, the growth is 91.7%.

`c1ccc(-c2nc(N3CCOCC3)c3c4c(sc3n2)CCCCCC4)nc1`: the growth was -6.33% (active).

The next assay relates to CCRF-CEM leukemia. The assay is described as above. The conditions noted are these: 10 µM unless noted.
In the case of `COc1ccccc1-n1c(SCc2cc(OC)c(OC)c(OC)c2)nc2ccc(Cl)cc2c1=O`, the growth is 2.88% (active).

With `C[C@@H](Oc1cc(-c2cnn(C3CC4(CCCNC4)C3)c2)cnc1N)c1c(Cl)ccc(F)c1Cl` (some centres undefined), the growth is -6.75% (active).

Turning to `Cn1c2ccc(Cl)cc2c2nn(C(=O)c3ccccc3)c(=O)nc21`, the growth was 96%.

As for `CC(C)(C)[Si](C)(C)OC1[C@@H](COC(=O)NC(=O)CCl)O[C@@H](n2cnc3c(N)ncnc32)[C@H]1O[Si](C)(C)C(C)(C)C` (some centres undefined), the growth is -48.6% (active).

The next assay concerns MOLT-4 leukemia. The assay is described as above. The conditions noted are these: 10 µM unless noted.
For `COc1ccccc1-n1c(SCc2cc(OC)c(OC)c(OC)c2)nc2ccc(Cl)cc2c1=O`, the growth was 15.4%.

Take `C[C@@H](Oc1cc(-c2cnn(C3CC4(CCCNC4)C3)c2)cnc1N)c1c(Cl)ccc(F)c1Cl` (some centres undefined): the growth was -7.46% (active).

On to `Cn1c2ccc(Cl)cc2c2nn(C(=O)c3ccccc3)c(=O)nc21`, for which the growth was 99%.

In the case of `CC(C)(C)[Si](C)(C)OC1[C@@H](COC(=O)NC(=O)CCl)O[C@@H](n2cnc3c(N)ncnc32)[C@H]1O[Si](C)(C)C(C)(C)C` (some centres undefined), the growth is -54.7% (active).

Consider `CC1=CN2C(=NC3=C(CCCC/C3=C\c3ccccc3)C2c2ccccc2)S1` (centres undefined), for which the growth was 99.8%.

Consider `c1ccc(-c2nc(N3CCOCC3)c3c4c(sc3n2)CCCCCC4)nc1`, for which the growth was 52.7%.

Another assay relates to SR leukemia. The description is as above. The conditions noted are these: 10 µM unless noted.
Take `COc1ccccc1-n1c(SCc2cc(OC)c(OC)c(OC)c2)nc2ccc(Cl)cc2c1=O`: the growth was 16.1%.

On to `C=CCCCCCCCCC(=O)[O-].C=CCCCCCCCCC(=O)[O-].[Zn+2]`, for which the growth was 91.1%.

In the case of `C[C@@H](Oc1cc(-c2cnn(C3CC4(CCCNC4)C3)c2)cnc1N)c1c(Cl)ccc(F)c1Cl` (some centres undefined), the growth is -3.47% (active).

Turning to `Cn1c2ccc(Cl)cc2c2nn(C(=O)c3ccccc3)c(=O)nc21`, the growth is 93%.

For the compound `CC(C)(C)[Si](C)(C)OC1[C@@H](COC(=O)NC(=O)CCl)O[C@@H](n2cnc3c(N)ncnc32)[C@H]1O[Si](C)(C)C(C)(C)C` (some centres undefined), the growth is -57.5% (active).

As to `Nc1c(Br)cc(Br)cc1-c1n[nH]c(=O)[nH]c1=O`, the growth is 7.84% (active).

With `Cc1ccc(C(=O)O[C@H](C(=O)O)[C@H](OC(=O)c2ccc(C)cc2)C(=O)O)cc1`, the growth was 87.5%.

The next assay relates to RPMI-8226 leukemia. The description is as above. The conditions noted are these: 10 µM.
In the case of `COc1ccccc1-n1c(SCc2cc(OC)c(OC)c(OC)c2)nc2ccc(Cl)cc2c1=O`, the growth was 17.4%.

Take `C[C@@H](Oc1cc(-c2cnn(C3CC4(CCCNC4)C3)c2)cnc1N)c1c(Cl)ccc(F)c1Cl` (some centres undefined): the growth was -0.0926% (active).

Turning to `Cn1c2ccc(Cl)cc2c2nn(C(=O)c3ccccc3)c(=O)nc21`, the growth is 106%.

In the case of `CC(C)(C)[Si](C)(C)OC1[C@@H](COC(=O)NC(=O)CCl)O[C@@H](n2cnc3c(N)ncnc32)[C@H]1O[Si](C)(C)C(C)(C)C` (some centres undefined), the growth is -29.5% (active).

For `CC1=CN2C(=NC3=C(CCCC/C3=C\c3ccccc3)C2c2ccccc2)S1` (centres undefined), the growth was 112%.

On to `Nc1c(Br)cc(Br)cc1-c1n[nH]c(=O)[nH]c1=O`, for which the growth was 99.6%.

Regarding `c1ccc(-c2nc(N3CCOCC3)c3c4c(sc3n2)CCCCCC4)nc1`, the growth was 33.3%.
